# Experimental data published in the supplement of paper PMC12494721.
# Structures can show the parent of a compound that is named as a salt.
# Assays:
# Details in all cases: incubation time: 27 h, anaerobic, 37 °C;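 for the amine columns active = adjusted P below 0.05 in both replicates with a change the same way and a mean fold change under 0.8 or over 1.25; inactive = the rest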
# [1] = system: Clostridium sporogenes DSM 1664; assay: growth (OD595) fold change vs plate DMSO controls (fold change (ratio)); higher = more growth
# In short: (§1)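 Absorbance at 595 nm was read after shaking the anaerobic mGAM cultures, which had grown in 96-well plates for 27 h at 37 °C. After blank subtraction and background correction against 20 µM compound solutions in water, a calibration factor of 5 gave OD values. Growth is the fold change against the median of the plate's DMSO controls. Values are the mean of 2 biological replicates, with fold changes above 1.5 set to NA.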
# [2] = system: Escherichia coli IAI1; assay: as above
# In short: as §1
# [3] = system: Klebsiella aerogenes DSM 30053; assay: as above
# In short: as §1
# [4] = system: Ruminococcus gnavus DSM 108212; assay: as above
# In short: as §1
# [5] = system: Klebsiella aerogenes DSM 30053; assay: fold change of Histamine concentration vs plate DMSO controls (fold change (ratio)); higher = more amine produced, active = hit call of the paper (significant change in both replicates, either direction)
# In short: (§2)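 In 80 µL wells, cultures of four gut bacterial strains in mGAM started at OD 0.1 before a 1:1 dilution and grew anaerobically at 37 °C for 27 h. Compounds were added to 20 µM final, except sweeteners at 50 µM final. After extraction of whole cultures with cold acetonitrile/methanol plus 0.1% formic acid and centrifugation, amines were measured by LC–triple-quadrupole MS in dynamic MRM mode against external calibration curves, with within-batch drift correction. Values give fold change over DMSO controls on the same plate, averaged across 2 biological replicates.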
# [6] = system: Clostridium sporogenes DSM 1664; assay: fold change of Tryptamine concentration vs plate DMSO controls (fold change (ratio)); higher = more amine produced, active = hit call of the paper (significant change in both replicates, either direction)
# In short: as §2
# [7] = system: Ruminococcus gnavus DSM 108212; assay: as above
# In short: as §2
# [8] = system: Escherichia coli IAI1; assay: fold change of Putrescine concentration vs plate DMSO controls (fold change (ratio)); higher = more amine produced, active = hit call of the paper (significant change in both replicates, either direction)
# In short: as §2
# [9] = system: Klebsiella aerogenes DSM 30053; assay: as above
# In short: as §2
# [10] = system: Escherichia coli IAI1; assay: fold change of Cadaverine concentration vs plate DMSO controls (fold change (ratio)); higher = more amine produced, active = hit call of the paper (significant change in both replicates, either direction)
# In short: as §2
# [11] = system: Klebsiella aerogenes DSM 30053; assay: as above
# In short: as §2
# [12] = system: Ruminococcus gnavus DSM 108212; assay: fold change of 2-Phenylethylamine concentration vs plate DMSO controls (fold change (ratio)); higher = more amine produced, active = hit call of the paper (significant change in both replicates, either direction)
# In short: as §2
structure (smiles),measurement,setting,value
N=C(N)N1CCc2ccccc2C1 [Debrisoquin sulfate] (20 µM),growth,[1],1.11
same,growth,[2],1
same,growth,[3],1.02
same,growth,[4],1.13
same,fold change of Histamine concentration,[5],1.01 (inactive)
same,fold change of Tryptamine concentration,[6],1.03 (inactive)
same,fold change of Tryptamine concentration,[7],1.02 (inactive)
same,fold change of Putrescine concentration,[8],1.03 (inactive)
same,fold change of Putrescine concentration,[9],1 (inactive)
same,fold change of Cadaverine concentration,[10],0.999 (inactive)
same,fold change of Cadaverine concentration,[11],0.993 (inactive)
same,fold change of 2-Phenylethylamine concentration,[12],1.05 (inactive)
Cc1ccccc1N1C(=O)c2cc(S(N)(=O)=O)c(Cl)cc2NC1C (centres undefined) [Metolazone] (20 µM),growth,[1],1.14
same,growth,[2],0.984
same,growth,[3],1.02
same,growth,[4],1.07
same,fold change of Histamine concentration,[5],1.04 (inactive)
same,fold change of Tryptamine concentration,[6],0.993 (inactive)
same,fold change of Tryptamine concentration,[7],1.03 (inactive)
same,fold change of Putrescine concentration,[8],1.02 (inactive)
same,fold change of Putrescine concentration,[9],0.995 (inactive)
same,fold change of Cadaverine concentration,[10],0.977 (inactive)
same,fold change of Cadaverine concentration,[11],0.993 (inactive)
same,fold change of 2-Phenylethylamine concentration,[12],1.04 (inactive)
COc1nc(N)nc2c1ncn2[C@@H]1O[C@H](CO)[C@@H](O)[C@@H]1O [Nelarabine] (20 µM),growth,[1],1.13
same,growth,[2],0.973
same,growth,[3],0.999
same,growth,[4],0.914
same,fold change of Histamine concentration,[5],1.08 (inactive)
same,fold change of Tryptamine concentration,[6],0.945 (inactive)
same,fold change of Tryptamine concentration,[7],1.03 (inactive)
same,fold change of Putrescine concentration,[8],1.01 (inactive)
same,fold change of Putrescine concentration,[9],1.01 (inactive)
same,fold change of Cadaverine concentration,[10],0.989 (inactive)
same,fold change of Cadaverine concentration,[11],0.978 (inactive)
same,fold change of 2-Phenylethylamine concentration,[12],1.03 (inactive)
C[C@@H](O)[C@H]1C(=O)N2C(C(=O)O)=C(SCCNC=N)C[C@H]12 [Imipenem] (20 µM),growth,[1],0.318
same,growth,[2],1.08
same,growth,[3],0.85
same,growth,[4],0.0868
same,fold change of Histamine concentration,[5],0.772 (inactive)
same,fold change of Tryptamine concentration,[6],0.0417 (active)
same,fold change of Tryptamine concentration,[7],0.0408 (active)
same,fold change of Putrescine concentration,[8],0.971 (inactive)
same,fold change of Putrescine concentration,[9],1.03 (inactive)
same,fold change of Cadaverine concentration,[10],1.65 (active)
same,fold change of Cadaverine concentration,[11],1 (inactive)
same,fold change of 2-Phenylethylamine concentration,[12],0.0463 (active)
Cc1ccccc1OCC(O)CO (centres undefined) [Mephenesin] (20 µM),growth,[1],0.974
same,growth,[2],1.12
same,growth,[3],1.02
same,growth,[4],0.982
same,fold change of Histamine concentration,[5],1.01 (inactive)
same,fold change of Tryptamine concentration,[6],1.02 (inactive)
same,fold change of Tryptamine concentration,[7],1.04 (inactive)
same,fold change of Putrescine concentration,[8],1.13 (inactive)
same,fold change of Putrescine concentration,[9],1 (inactive)
same,fold change of Cadaverine concentration,[10],0.927 (inactive)
same,fold change of Cadaverine concentration,[11],1 (inactive)
same,fold change of 2-Phenylethylamine concentration,[12],1.06 (inactive)
CC(C(=O)O)c1ccc(C(=O)c2cccs2)cc1 (centres undefined) [Suprofen] (20 µM),growth,[1],1.08
same,growth,[2],0.983
same,growth,[3],0.986
same,growth,[4],0.974
same,fold change of Histamine concentration,[5],1.03 (inactive)
same,fold change of Tryptamine concentration,[6],1.04 (inactive)
same,fold change of Tryptamine concentration,[7],1.09 (inactive)
same,fold change of Putrescine concentration,[8],0.954 (inactive)
same,fold change of Putrescine concentration,[9],0.995 (inactive)
same,fold change of Cadaverine concentration,[10],1.01 (inactive)
same,fold change of Cadaverine concentration,[11],0.986 (inactive)
same,fold change of 2-Phenylethylamine concentration,[12],1.08 (inactive)
NS(=O)(=O)c1cc(C(=O)O)c(NCc2ccco2)cc1Cl [Furosemide] (20 µM),growth,[1],0.941
same,growth,[2],1.01
same,growth,[3],1.04
same,growth,[4],1.22
same,fold change of Histamine concentration,[5],0.987 (inactive)
same,fold change of Tryptamine concentration,[6],0.964 (inactive)
same,fold change of Tryptamine concentration,[7],1.01 (inactive)
same,fold change of Putrescine concentration,[8],1.04 (inactive)
same,fold change of Putrescine concentration,[9],0.984 (inactive)
same,fold change of Cadaverine concentration,[10],0.995 (inactive)
same,fold change of Cadaverine concentration,[11],0.988 (inactive)
same,fold change of 2-Phenylethylamine concentration,[12],0.964 (inactive)
Cc1cc(-n2c(=O)[nH]c(=O)n(C)c2=O)ccc1Oc1ccc(SC(F)(F)F)cc1 [Toltrazuril] (20 µM),growth,[1],1.1
same,growth,[2],0.997
same,growth,[3],1.05
same,growth,[4],1.09
same,fold change of Histamine concentration,[5],0.976 (inactive)
same,fold change of Tryptamine concentration,[6],0.941 (inactive)
same,fold change of Tryptamine concentration,[7],0.792 (inactive)
same,fold change of Putrescine concentration,[8],1.01 (inactive)
same,fold change of Putrescine concentration,[9],1 (inactive)
same,fold change of Cadaverine concentration,[10],1.08 (inactive)
same,fold change of Cadaverine concentration,[11],1.01 (inactive)
same,fold change of 2-Phenylethylamine concentration,[12],0.81 (inactive)
CCCCCCCC/C=C\CCCCCCCCCCCC(=O)O [Erucic acid] (20 µM),growth,[1],0.975
same,growth,[2],1
same,growth,[3],1.04
same,growth,[4],1.06
same,fold change of Histamine concentration,[5],1.02 (inactive)
same,fold change of Tryptamine concentration,[6],1.1 (inactive)
same,fold change of Tryptamine concentration,[7],0.851 (inactive)
same,fold change of Putrescine concentration,[8],0.981 (inactive)
same,fold change of Putrescine concentration,[9],1.01 (inactive)
same,fold change of Cadaverine concentration,[10],1.06 (inactive)
same,fold change of Cadaverine concentration,[11],0.99 (inactive)
same,fold change of 2-Phenylethylamine concentration,[12],0.86 (inactive)
C[C@@H]1C[C@H]2[C@@H]3CCC4=CC(=O)C=C[C@]4(C)[C@@]3(Cl)[C@@H](O)C[C@]2(C)[C@@]1(OC(=O)c1ccco1)C(=O)CCl [Mometasone furoate] (20 µM),growth,[1],1.08
same,growth,[2],0.984
same,growth,[3],1.14
same,growth,[4],1.04
same,fold change of Histamine concentration,[5],0.923 (inactive)
same,fold change of Tryptamine concentration,[6],0.991 (inactive)
same,fold change of Tryptamine concentration,[7],0.889 (inactive)
same,fold change of Putrescine concentration,[8],1.02 (inactive)
same,fold change of Putrescine concentration,[9],1 (inactive)
same,fold change of Cadaverine concentration,[10],1.03 (inactive)
same,fold change of Cadaverine concentration,[11],1.03 (inactive)
same,fold change of 2-Phenylethylamine concentration,[12],0.898 (inactive)
Cn1cnc2c1c(=O)[nH]c(=O)n2C [Theobromine] (20 µM),growth,[1],1.19
same,growth,[2],1
same,growth,[3],1.04
same,growth,[4],1.11
same,fold change of Histamine concentration,[5],0.986 (inactive)
same,fold change of Tryptamine concentration,[6],1.11 (inactive)
same,fold change of Tryptamine concentration,[7],1.05 (inactive)
same,fold change of Putrescine concentration,[8],0.998 (inactive)
same,fold change of Putrescine concentration,[9],0.991 (inactive)
same,fold change of Cadaverine concentration,[10],0.982 (inactive)
same,fold change of Cadaverine concentration,[11],1 (inactive)
same,fold change of 2-Phenylethylamine concentration,[12],1.04 (inactive)
O=C1Nc2ccc(Cl)cc2[C@@](C#CC2CC2)(C(F)(F)F)O1 [Efavirenz] (20 µM),growth,[1],1.25
same,growth,[2],1.01
same,growth,[3],1.02
same,growth,[4],1.22
same,fold change of Histamine concentration,[5],0.986 (inactive)
same,fold change of Tryptamine concentration,[6],1.02 (inactive)
same,fold change of Tryptamine concentration,[7],0.936 (inactive)
same,fold change of Putrescine concentration,[8],1.04 (inactive)
same,fold change of Putrescine concentration,[9],0.985 (inactive)
same,fold change of Cadaverine concentration,[10],1.02 (inactive)
same,fold change of Cadaverine concentration,[11],0.997 (inactive)
same,fold change of 2-Phenylethylamine concentration,[12],0.935 (inactive)
